The source of these data is PubChem BioAssay AID628 (Vanderbilt High Throughput Screening Facility, 2007).

In all, about 64,000 compounds went through this assay and about 2,200 (3.4%) were called active. Only a selection was taken, and actives are over-represented in it overall. Unmarked numbers belong to inactive results.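 The calls were made as follows: active = calcium fluorescence response, raw or row-and-column corrected B-score, differing from the plate sample mean either way at a set confidence level, mostly lower; inactive = the rest.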

The target of the test is Muscarinic acetylcholine receptor M1 (Rattus norvegicus) (UniProt P08482). Briefly: antagonists of rat M1 muscarinic receptor (AID 628). Conditions: CHO-M1 cells, Fluo-4 calcium, ACh EC80 antagonist mode; at 10 µM; active compounds read low.
Muscarinic acetylcholine receptor M1 (Rattus norvegicus), sequence (P08482 whole entry, looked up): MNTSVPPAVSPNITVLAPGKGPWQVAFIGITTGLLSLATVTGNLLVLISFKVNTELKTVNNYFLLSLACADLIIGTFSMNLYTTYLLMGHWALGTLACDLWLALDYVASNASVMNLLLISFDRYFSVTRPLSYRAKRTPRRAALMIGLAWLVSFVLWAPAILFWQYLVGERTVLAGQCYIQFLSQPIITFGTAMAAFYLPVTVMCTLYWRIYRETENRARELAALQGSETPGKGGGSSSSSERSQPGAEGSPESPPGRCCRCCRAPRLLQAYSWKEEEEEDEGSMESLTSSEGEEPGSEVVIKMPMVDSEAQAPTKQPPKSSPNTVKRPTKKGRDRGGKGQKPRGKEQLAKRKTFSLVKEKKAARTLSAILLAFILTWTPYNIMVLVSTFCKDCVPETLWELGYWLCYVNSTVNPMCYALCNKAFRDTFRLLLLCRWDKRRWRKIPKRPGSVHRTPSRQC
For `CCOC(=O)C1SC2(C(F)(F)C(F)F)CC1(O)c1c(c(OC)c3occc3c1OC)O2` (stereo not given), the B-score is -2.3 (active). The value for `Cc1nc2nc(C)c(CCC(=O)N3CCC4(CC3)OCCO4)c(C)n2n1` was 0.0167. Turning to `COc1ccccc1CN1CCN(C(=O)Cc2ccccc2)CC1`, the B-score is 0.441.

On to `CC(C)c1ccc(O)c(CN2CCN(c3ccccc3)CC2)c1`, for which the B-score was 0.336. Regarding `CCc1nc2ccccc2c(=O)n1-c1cccc(OC)c1`, the B-score is -0.313.

For `COc1ccc(C2NCc3ccc4c(c3-n3cccc32)OCO4)cc1OC` (stereo not given), the B-score is -4.39 (active). As to `CCC/C(=N\O)c1c[nH]c2ccccc12`, the B-score was -0.0862. With `O=C1NC(=O)C(C/C=C/c2ccccc2)C(=O)N1`, the B-score was -0.333. The figure for `c1ccc(C2NCc3ccccc3-n3cccc32)cc1` (stereo not given) is -0.457. The value for `CNP1(NC)=Nc2nn(-c3ccccc3)c(N)c2C(c2ccccc2)=N1` was 0.00862. Consider `O=c1c2ccccc2nc(-c2ccco2)n1-c1ccc(Br)cn1`, for which the B-score was -0.192. The figure for `CC(=NCc1ccc2c(c1)OCO2)c1c(O)[nH]c(=O)[nH]c1=O` is 0.0855. The value for `Cc1ccc(C)c(NC2=NCCCS2)c1` was -1.64; that for `CCOC(=O)c1c(C)c(C(=O)N2CCC3(CC2)OCCO3)c(C)n1CC` was 0.059; that for `C[N+]12CN3CN(CN(C3)C1)C2` was 0.464. The figure for `CCN(CC)P(=O)(Oc1cccc(C)c1)N(CC)CC` is 0.467; for `Fc1ccc(N2CCN(Cc3ccc4c(c3)OCO4)CC2)cc1` it is -2.36 (active); for `COc1ccccc1N=C1SCCCN1C` it is 0.926. For the molecule `CC12CN3CC(C)(CN(C1)C3c1cccs1)C2` (stereo not given), the B-score was -0.259.

Consider `COc1ccc(CN2CCN(c3ccccc3F)CC2)c(OC)c1`, for which the B-score is -2.11 (active).

For the molecule `COc1ccc(C(=O)CC2C(=O)N(C)C(=O)N(C)C2=O)cc1`, the B-score is -0.22.

As for `CC[N+]1(C)CCCC(OC(=O)C(O)(c2ccccc2)c2ccccc2)C1` (stereo not given), the B-score is -11.4 (active).

Turning to `CCOC(=O)CC1=C(C(=O)OCC)C2(C(=O)N1)C(C(=O)OC)=C(N)Oc1ccccc12` (stereo not given), the B-score was 0.186. Consider `CCOC(=O)c1c(N)n(Cc2ccccc2)c2nc3ccccc3nc12`, for which the B-score was 0.91. On to `CSC1=NP(=S)(SC)N(C)c2nc3n(c21)CCC3` (stereo not given), for which the B-score is -0.101.
